GALR2 antag: GALR2 antagonists in receptor-expressing cells, primary screen | Galanin receptor type 2 (Homo sapiens), O43603 | antagonist mode | inhibition, % at 4 µM | 140,000 compounds, 0.39% hits; in the data active = inhibition above about 27%;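 also: cells stimulated with galanin 1-16 at roughly its EC80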
S1P2 blocker: human S1P2 receptor antagonists, primary screen, cell-based. Sphingosine 1-phosphate receptor 2 (Homo sapiens), O95136. cell-based S1P2 antagonist assay, inhibition at 5 uM. inhibition, % at 5 µM. 97,000 compounds, 0.21% hits; in the data active = inhibition above about 45%;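 also: CRE beta-lactamase reporter cells expressing human S1P2 stimulated with S1P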
Target sequence (O95136 whole entry, looked up): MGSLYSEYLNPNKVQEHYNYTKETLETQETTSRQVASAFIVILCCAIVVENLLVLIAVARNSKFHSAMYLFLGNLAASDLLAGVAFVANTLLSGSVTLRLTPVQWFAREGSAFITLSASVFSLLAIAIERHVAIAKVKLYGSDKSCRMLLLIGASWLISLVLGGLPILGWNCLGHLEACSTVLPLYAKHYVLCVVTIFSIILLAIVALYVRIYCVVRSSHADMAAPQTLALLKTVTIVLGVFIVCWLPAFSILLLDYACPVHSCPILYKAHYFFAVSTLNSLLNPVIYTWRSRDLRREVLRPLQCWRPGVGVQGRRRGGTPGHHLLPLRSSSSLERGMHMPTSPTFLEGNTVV
S1P2 ag: S1P2 receptor agonists, primary screen, cell-based; Sphingosine 1-phosphate receptor 2 (Homo sapiens), O95136; S1P2-expressing cell line, agonist reporter read-out; activation, % at 4.5 µM; 97,000 compounds, 0.46% hits; AID 729, 2007; in the data active = activation above about 16%
Phagocytosis inh: inhibitors of macrophage phagocytosis, primary screen, imaging, J774A.1 cells, IgG beads; J774A.1 macrophage IgG-bead phagocytosis; inhibition, % at 5 µM; 110,000 compounds, 0.07% hits; AID 1029, 2008;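 active = inhibition above the mean of the plate negative controls plus 5 SD, cut at about 13% in these data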;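 also: phagocytic index as fraction of beads internalized from green versus red external bead signal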
GALR2 ag: GALR2 receptor agonists, primary screen, cell-based | Galanin receptor type 2 (Homo sapiens), O43603 | GALR2-expressing cells, agonist activation read-out | activation, % (no concentration beside the values) | 140,000 compounds, 0.48% hits | AID 803, 2007; in the data active = activation above about 5%, passing the limit was not always enough
Numbers stand for hits; n = inactive; x = no result given; + = active, no number; [ ] = another dose, or the depositor's remark. This is a sample that favours compounds with a hit; in the whole collection about 1.3% have one here.

SMILES | GALR2 antag | S1P2 blocker | S1P2 ag | Phagocytosis inh | GALR2 ag
CCOC(=O)NC(Nc1ccc(OC)cc1)(C(F)(F)F)C(F)(F)F | n | x | x | n | n
Cc1ccccc1Nc1nc(N)nc(COC(=O)c2cccc(S(=O)(=O)NCc3ccccc3)c2)n1 | n | x | x | n | 5.0
CCCCCCCC(O)CC(CC1CCCCC1)C(=O)NN (stereo not given) | n | x | x | n | n
CCOCCCNc1nc(=S)[nH]c2cc(OC)c(OC)cc12 | n | n | 449 | n | n
COc1ccc(C2=NOC(CN3C(=O)c4ccccc4S3(=O)=O)C2)cc1 (stereo not given) | n | n | n | 37.5 | n
O=C1c2ccccc2S(=O)(=O)N1CC1CC(c2ccccc2)=NO1 (stereo not given) | n | n | n | n | n
CC(/C=C(\NC(=O)c1ccccc1)C(=O)N=Nc1c(O)[nH]c2ccc(C)cc12)=C\c1ccccc1 | n | n | n | n | n
CNc1c([N+](=O)[O-])ncn1C | n | n | n | n | n
Cc1ccc(NC(=O)CCSc2ccccn2)cc1 | n | x | x | n | n
O=C1CC(N(CCc2ccccc2)C(=S)Nc2cc(Cl)ccc2Cl)C(=O)N1c1c(Cl)cccc1Cl (stereo not given) | n | n | n | n | n
CC(=O)N1CCC(N(CCN2CCOCC2)C(=S)Nc2cc(C)ccc2C)CC1 | n | x | x | n | n
CCN(CC)c1ccc(NC(=O)C2=CCN(S(=O)(=O)c3ccc(F)cc3)CC2)c(C)c1 | n | x | x | x | n
COc1cc(OC)c(-c2nnc(-c3ccc(OC)c(OC)c3OC)o2)cc1OC | n | n | 16.2 | n | n
COc1ccc(OC)c(NC(=O)COC(=O)/C=C/c2ccc(Cl)cc2)c1 | n | x | x | n | n
Cc1ccc(C)c(NC(=S)NC(NC(=O)Cc2cccc3ccccc23)C(Cl)(Cl)Cl)c1 (stereo not given) | n | n | 26 | x | n
CCOc1ccc2c(c1)-c1c(ssc1=S)C(C)(C)N2C(=O)c1ccco1 | n | x | x | 91[artifact] | n
COc1ccc(COc2cc(-c3cccc(OC)c3)nc3ccc(NC(=O)c4ccc(C)cc4)cc23)cc1 | n | x | x | x | n
O=C(NCCc1ccc(Cl)cc1)/C(=C/c1cccnc1)NC(=O)c1ccccc1 | n | x | x | n | n
NS(=O)(=O)c1ccc(CCNc2ncnc3sccc23)cc1 | n | n | n | n | n
COc1ccc(CCN2CC(C#N)=C3c4cc(OC)c(OC)cc4CCN3C2)cc1OC | n | n | 24.3 | n | n
O=C(CSc1nc2ccccc2s1)N1c2ccccc2Sc2ccc(Cl)cc21 | n | n | n | n | n
Cc1ccc(-c2nc(NC(=O)CSc3cc(C)c4ccccc4n3)ns2)cc1 | n | x | x | x | n
Cc1ccc2cc(C(c3nnnn3CC3CCCO3)N3CCc4ccccc4C3)c(=O)[nH]c2c1 (stereo not given) | n | n | n | x | n
C=CCn1c(C)cc(C(=O)COC(=O)c2ccc3c(c2)NC(=O)CS3)c1C | n | x | x | n | n
COc1ccc(C(=O)N=C2CCC(C#N)=C3c4cc(OC)c(OC)cc4CCN23)cc1 | n | x | x | n | n
SMILES | GALR2 antag | S1P2 blocker | S1P2 ag | Phagocytosis inh | GALR2 ag
Cc1ccc(Cn2ncc(Cl)c(Cl)c2=O)cc1 | n | x | x | x | n
CC1(C)CC(=O)C(C=Nc2ccc3cn[nH]c3c2)=C(O)C1 | 31 | n | n | n | n
CC1CC(C)CN(C(=O)c2ccc3c(c2NCCO)C(=O)c2ccccc2C3=O)C1 (stereo not given) | n | n | n | n | n
COc1ccccc1CNC(=O)CCS(=O)(=O)c1cccc2nonc12 | n | n | n | n | n
O=C(COc1ccc(Cl)cc1Br)NNC(=O)C(=O)N1CCCCC1 | n | n | n | n | 21
O=C(C1CCCN(CCCc2ccccc2)C1)N1CCCCCC1 (stereo not given) | n | x | x | n | n
CCOC(=O)N1CCN(C(=O)c2ccccc2NC(=O)c2ccc(F)cc2)CC1 | n | x | x | n | n
COc1ccc2c(c1)c1nnc(SC)nc1n2C | n | n | n | x | n
C#CCCCCCCC#CCN(C)C | n | x | x | n | n
CC(C)OCC1CC(CC(=O)NC(=S)Nc2cccc([N+](=O)[O-])c2)C(=O)O1 (stereo not given) | n | n | 47 | x | n
CCC(Sc1nc2cc(OC)c(OC)cc2c(=O)n1Cc1ccco1)C(=O)NCCOC (stereo not given) | n | n | 18 | n | n
Cn1c(SC2=CS(=O)(=O)c3ccccc32)nc2ccccc21 | n | 62 | n | x | n
Brc1ccc(-c2ccc(/C=N/Nc3nncc(-c4ccccc4)n3)o2)cc1 | n | n | n | n | n
CCOC(=O)C(NC(=O)N(C)C)(Nc1sc(C)c(CC)c1C#N)C(F)(F)F (stereo not given) | n | x | x | n | n
CCN(CC)c1ccc2c(Cl)c(Br)c(=O)oc2c1 | 76 | 103 | n | x | n
O=C(CNS(=O)(=O)c1c(Cl)cccc1Cl)OCc1csc(-c2ccccc2)n1 | n | x | x | x | n
COc1cccc(-c2nnc3n2N=C(c2cc(OC)ccc2OC)CS3)c1 | n | n | n | x | n
COc1cccc(-c2nnc3n2N=C(C(C)(C)C)CS3)c1 | n | 98 | n | x | n
Cc1ccc(S(=O)(=O)N2CCN=C2c2ccccc2)cc1C | n | n | n | x | n
CSc1ccccc1N=CC1=C(O)CC(C)(C)CC1=O | 36 | n | n | x | n
Cc1ccc(-c2nnc3n2N=C(c2ccccc2)CS3)cc1 | n | x | x | n | n
COc1ccc(Oc2nc3ccccc3nc2C(F)(F)F)cc1 | n | n | n | x | n
COc1ccccc1CCNCc1ccc(OC)c(OCc2ccccc2)c1 | n | 48 | n | n | n
Cc1nc(SCc2nc3ccccc3[nH]2)c2oc3ccccc3c2n1 | n | n | 23 | x | n
Cc1ccc(-c2cc(C(F)F)nc(NCc3cccnc3)n2)cc1 | n | n | n | x | 5.0
SMILES | GALR2 antag | S1P2 blocker | S1P2 ag | Phagocytosis inh | GALR2 ag
O=C(N/N=C/c1cccc(OC(=O)c2ccco2)c1)c1ccc(F)cc1 | n | x | x | n | n
Cc1c(O)c2c(=O)n(-c3ccccc3)c(-c3ccccc3)cc2oc1=O | n | x | x | n | n
COc1ccc(OC)c(C2=Nn3c(nnc3-c3cc(OC)c(OC)c(OC)c3)SC2)c1 | n | n | 40 | n | n
O=C(N/N=C/c1c[nH]c2ccccc12)c1[nH]c2ccc(Br)cc2c1-c1ccccc1 | n | x | x | n | 8.1
CCCC(=O)N1CCN(c2ccc(NC(=O)c3cc4ccccc4o3)cc2Cl)CC1 | n | 76 | n | n | n
NNc1nc2c(Cl)ccc(Cl)c2s1 | n | x | x | n | n
Cc1ccc2nc(/C(C#N)=C\c3cc(C)n(-c4cccc([N+](=O)[O-])c4)c3C)[nH]c2c1 | n | n | 17 | n | n
N#CCCS(=O)(=O)c1nnnn1-c1ccccc1 | 59 | 64 | n | n | n
N=c1c(C(=O)NCc2ccc(F)cc2)cc2c(=O)n3ccccc3nc2n1Cc1cccnc1 | n | n | 21 | n | n
COc1cc2c(cc1OC)/C(=C/C#N)NC(C)(C)C2 | n | n | 25.6 | n | n
O=S(=O)(Cc1ccc(Cl)cc1)NCC1CCCO1 (stereo not given) | n | n | 62.6 | n | n
